Source: PubChem BioAssay
KCNQ2 block = rat KCNQ2 potassium channel inhibitors, primary screen, cell-based, CHO-K1, FluxOR thallium flux, B-score | Potassium voltage-gated channel subfamily KQT member 2 (Rattus norvegicus), O88943 | 20 min; stronger effect = lower value | B-score at 10 µM | 310,000 compounds, 1.1% hits;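 active means fluorescence ratio B-score at most minus 3 library SDs, with starting brightness B-score within 2 library SDs, cut at about -5.5 in these data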
KCNQ2 pot = potentiators of rat KCNQ2 potassium channel | 310,000 compounds, 0.54% hits | AID 2239, 2010 | CHO-K1 KCNQ2, FluxOR thallium flux fluorescence; stronger effect = higher value | B-score at 10 µM;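 active means fluorescence ratio B-score at least 3 SD of library B-scores, with initial fluorescence B-score within 3 of them, cut at about 5.3 in these data; same plate scores as AID 2156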;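 further: B-score of peak minus minimum over baseline fluorescence ratio after K+ and Tl+ stimulus; positive B-score means potentiation of KCNQ2 with more thallium influx and brighter signal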
Numbers without * were called inactive. This is a sample that favours compounds with a hit; in the whole collection about 1.6% have one here.

Screening COc1cc(CCN2C(=O)c3cccc4cccc(c34)C2=O)c(S(=O)(=O)N2CCCCCC2)cc1OC returned KCNQ2 block inactive.
For COc1cccc(CNc2ccc3[nH]c(=O)[nH]c3c2)c1OCc1ccccc1Cl the results were KCNQ2 block inactive and KCNQ2 pot 2.1.
`CN(CC(=O)Nc1ccc(Cl)cc1)CC(=O)Nc1cccc(Br)c1` gave KCNQ2 block inactive.
Screening CCN(CC)C(=O)C(=O)c1cn(CCOc2ccccc2)c2ccccc12 returned KCNQ2 block -7.3* and KCNQ2 pot -7.3.
For O=S(=O)(c1ccccc1)N1CCC(=NO)CC1 the results were KCNQ2 block inactive and KCNQ2 pot 1.4.
COc1ccc(-c2csc(NCc3ccco3)n2)cc1C was read as KCNQ2 block inactive.
`O=C(CNC(=O)c1ccco1)NCC(=O)OCc1ccc(Cl)cc1Cl` gave KCNQ2 block inactive.
For Cc1ccc(CNC(=O)Nc2ccc(C)cc2)cc1 the results were KCNQ2 block inactive and KCNQ2 pot 2.5.
`CC1=CC(C)(C)N(C(=O)c2ccccc2)c2ccccc21` gave KCNQ2 block -5.6* and KCNQ2 pot -5.6.
N=C1SCC(=O)N1c1ncc(Cc2ccc(F)cc2)s1 was read as KCNQ2 block inactive and KCNQ2 pot 6.9*.
For COc1ccccc1CCn1cnc2c3cc(C)ccc3n(C)c2c1=O the results were KCNQ2 block -7.4* and KCNQ2 pot -7.4.
For CC12CCC(=O)N1C(C(=O)Nc1ccc(Cl)c(Cl)c1)CS2 (centres undefined) the results were KCNQ2 block inactive.
NC(=O)C1CCN(C(=O)CC(c2ccccc2)c2ccccc2)CC1 was read as KCNQ2 block inactive and KCNQ2 pot 0.59.
Screening CCc1nc2ccccc2c(C(=O)O)c1C returned KCNQ2 block inactive.
For COc1ccc(NC(=O)/C(=C\c2cc(OC)c(OC)cc2[N+](=O)[O-])NC(=O)c2ccccc2)cc1 the results were KCNQ2 block -7.2* and KCNQ2 pot -7.2.
Screening CCOC(=O)C1(CCOc2ccccc2)CCN(Cc2ccc(O)cc2)CC1 returned KCNQ2 block inactive and KCNQ2 pot 1.6.
O=C(NC(O)C(=O)c1ccc(F)cc1)c1ccc(F)cc1 (centres undefined) was read as KCNQ2 block inactive and KCNQ2 pot 0.3.
Screening Cc1cc(Br)c(NC(=O)CN(C)CCOc2ccccc2)c(Br)c1 returned KCNQ2 block inactive.
For CC(c1ccncc1)C(C)c1ccncc1 (centres undefined) the results were KCNQ2 block inactive.
O=C(C(=O)N1CCOCC1)c1cn(CCOc2ccccc2)c2ccccc12 was read as KCNQ2 block inactive.
`CN(C)CCCN1c2ccccc2Sc2ccc(C(F)(F)F)cc21` gave KCNQ2 block inactive.
For COc1cc2c(cc1OC)CC(C(=O)NCc1ccccc1)NC2 (centres undefined) the results were KCNQ2 block inactive and KCNQ2 pot 1.
`O=C(CCc1ccccc1)c1nnc(-c2ccccc2)o1` gave KCNQ2 block inactive.
Screening CC(C)CN(CC(C)C)CC(O)COc1ccc([N+](=O)[O-])cc1 (centres undefined) returned KCNQ2 block inactive.
For CN1CCN(c2ccc(Cl)cc2NC(=O)/C=C/c2ccc(F)cc2)CC1 the results were KCNQ2 block -5.6* and KCNQ2 pot -5.6.
Screening Cc1ccc(S(=O)(=O)N2CCC(C(=O)OCC(=O)N(Cc3ccccc3)C(C)(C)C)CC2)cc1C returned KCNQ2 block -6.5* and KCNQ2 pot -6.5.
`O=C(Nc1cccc(NC(=O)c2ccco2)c1)c1cccc(Br)c1` gave KCNQ2 block inactive and KCNQ2 pot 1.4.
`O=C(NC1CCCCC1)C(c1ccncc1)N(C(=O)c1ccco1)c1ccc(F)cc1` (centres undefined) gave KCNQ2 block inactive.
Screening CCc1ccc(CN(C)Cc2nc(-c3cccc(Cl)c3)no2)nc1 returned KCNQ2 block inactive.
Screening CC(=O)N1CCN(c2cc(N3CCc4ccccc4C3)c(F)cc2[N+](=O)[O-])CC1 returned KCNQ2 block -5.6* and KCNQ2 pot -5.6.
Screening CCc1nc(N2CCCCC2C)c2oc3ccccc3c2n1 (centres undefined) returned KCNQ2 block -7.5* and KCNQ2 pot -7.5.
For COc1ccc(/C=C(\NC(=O)c2ccc(C)cc2)C(=O)NCCCn2ccnc2)cc1 the results were KCNQ2 block inactive.
`CCOC(=O)c1c(N)sc(C(O)(C(F)(F)F)C(F)(F)F)c1-c1ccccc1` gave KCNQ2 block -7.2* and KCNQ2 pot -7.2.
For CCCC1c2ccc(C)n2CCN1C(=O)Nc1ccccc1Cl (centres undefined) the results were KCNQ2 block -7.2* and KCNQ2 pot -7.2.
